High-throughput results (PubChem)
Only some compounds are listed: those with a hit (about 2.9% of all), similar ones and a draw of the others.
ERa coact inh: blocks coactivator binding to human estrogen receptor alpha. actives 1.7% (n = 86,000). AID 629. TR-FRET ER-alpha LBD / SRC-1 peptide, estradiol-bound. inhibition, % at 25.6 µM; in the data active means inhibition above about 50%;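 further: 0% = receptor plus peptide control and 100% = peptide only without receptor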
Target sequence (P03372 whole entry, looked up, the tested form may be a part): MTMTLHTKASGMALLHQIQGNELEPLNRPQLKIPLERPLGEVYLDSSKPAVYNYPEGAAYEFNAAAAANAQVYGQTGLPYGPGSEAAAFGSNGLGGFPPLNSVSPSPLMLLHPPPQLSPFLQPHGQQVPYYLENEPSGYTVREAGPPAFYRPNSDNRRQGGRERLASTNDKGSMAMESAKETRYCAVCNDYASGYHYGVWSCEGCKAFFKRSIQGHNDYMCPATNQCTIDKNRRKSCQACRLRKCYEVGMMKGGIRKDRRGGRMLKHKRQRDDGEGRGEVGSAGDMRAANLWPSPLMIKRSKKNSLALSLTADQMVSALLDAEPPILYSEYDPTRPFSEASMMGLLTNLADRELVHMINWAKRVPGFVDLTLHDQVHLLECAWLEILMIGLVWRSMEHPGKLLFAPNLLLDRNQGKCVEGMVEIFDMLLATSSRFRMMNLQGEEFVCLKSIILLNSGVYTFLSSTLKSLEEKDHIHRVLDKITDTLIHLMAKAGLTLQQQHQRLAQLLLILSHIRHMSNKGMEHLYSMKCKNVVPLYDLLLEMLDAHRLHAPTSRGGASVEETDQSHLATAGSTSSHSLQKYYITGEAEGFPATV
ERb SRC1 inh: ER-beta (human) coactivator binding inhibition | TR-FRET ER-beta LBD / SRC1-Cy5 peptide binding; receptor agonist-loaded with 1 µM estradiol | inhibition, % at 25.6 µM | actives 1.3% (n = 86,000) | AID 633;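 active means compounds whose percent inhibition of the receptor-coactivator binding signal exceeds about 50% in the single-dose screen, limit read from the data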;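 further: 0% = receptor plus peptide wells without compound and 100% = peptide-only wells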
MRP1 act: MRP-1 activation. H69AR cells + doxorubicin, viability rescue, CellTiter-Glo. viability increase, % at 10 µM. actives 0.61% (n = 140,000);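 active means viability gain under doxorubicin at or above a set limit, the compound median plus 3 SD, cut at about 4.7% in these data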;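 further: MRP-1 overexpressing cells given doxorubicin 25 µM after compound pretreatment; 18-22 h compound pretreatment then 72 h with doxorubicin before readout; 0% = doxorubicin-only wells and 100% = vehicle-treated cells without doxorubicin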
MRP resist rev: compounds reversing MRP-mediated drug resistance; H69AR cells + 2 uM doxorubicin, CellTiter-Glo, 72 h; differential viability (reversal), % at 10 µM; actives 0.04% (n = 85,000); AID 602;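 active means viability drop by adding the cancer drug above about 55%, with treated viability meeting a 40% cutoff, limit read from the data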;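 further: viability without doxorubicin minus viability with 2 µM doxorubicin for each compound; larger differential means the compound sensitizes cells more to doxorubicin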
ERa SRC1 pot: ER-alpha (human) coactivator binding potentiation. AID 639. coactivator binding (% of control), % at 25.6 µM. actives 1.3% (n = 86,000). TR-FRET ERalpha-LBD/SRC-Cy5 coactivator binding, 2 h; 100 = basal binding, no effect; in the data active means activity above about 200%;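 further: binding measured in presence of low estradiol as agonist stimulus; 0% = peptide alone without receptor and 100% = receptor with peptide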
Smad3 FoxH1 inh: inhibitors of human Smad3 transcription factor binding. actives 0.29% (n = 88,000). TR-FRET Smad3/Dy647-FoxH1 peptide binding, europium anti-His. AID 630. inhibition, % at 25 µM;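 active means compounds that reduce the energy-transfer binding signal between the protein and its labelled peptide by more than half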;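 further: 0% = Smad3 plus labelled peptide maximal FRET and 100% = peptide-only background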
* = called active by the depositor; / = no result shown; + = active, no number; [ ] = remark or other dose.

SMILES	ERa coact inh	ERb SRC1 inh	MRP1 act	MRP resist rev	ERa SRC1 pot	Smad3 FoxH1 inh
CCCCNC(=O)NC1(C(F)(F)F)Oc2ccccc2O1	-5.3	0.7	-3.7	-18.6	103.1	0.3
ON(CCc1ccncc1)Cc1ccccc1	/	/	/	/	/	8.1
CCn1c2ccc(C)cc2c2nnc(NN)nc21	/	/	-3.9	/	/	/
O=C(c1nc2ccc([N+](=O)[O-])cc2[nH]c1=O)[C@@H](O)c1ccc2c(c1)OCO2	/	/	/	/	/	13.8
CN(CC(=O)NC(c1ccccc1)c1ccccc1)Cc1nc2ccccc2c(=O)[nH]1	4.3	5.2	-1.3	-45.4	102.3	3.7
CCC(=O)/C=C1/Sc2ccc(OC)cc2N1CC	-3.1	99.4*[fluorescence artefact?]	-2.1	1.4	113.0	-1.7
C=CCn1c(N)c(C(=O)NCCC2=CCCCC2)sc1=S	-2.5	0.3	-1.1	15.0	58.2	8.7
COc1cc(CCC(=O)OCC(=O)Nc2ncc(Cl)cc2Cl)cc(OC)c1OC	55.6*[fluorescence artefact?]	58.7*	-2.9	-9.5	21.6	7.4
CCCn1c(NCc2ccco2)nc2c1c(=O)n(C)c(=O)n2C	63.7*[fluorescence artefact?]	52.9*[fluorescence artefact?]	-1.0	-1.7	96.1	6.7
CCOC(=O)c1sc(NC(=O)c2ccc3ncsc3c2)nc1C	22.9	28.7	-3.2	5.2	473.3*	21.9
C=CCOc1ccc(/C=N/NC(=O)C(C)Sc2ccccn2)cc1OC (centres undefined)	/	/	-1.7	/	/	/
Cc1cc(=O)oc2cc(OCC(=O)Nc3cccc(S(=O)(=O)N(C)C)c3)ccc12	/	/	-2.4	/	/	/
COc1ccc(-n2c(SCC(=O)c3c(N)n(C)c(=O)n(C)c3=O)nc3ccccc32)cc1	11.0	15.2	-0.8	2.2	72.6	10.1
COc1ccc(N2C(=O)CC(N3CCC(O)(c4cccc(C(F)(F)F)c4)CC3)C2=O)cc1 (centres undefined)	/	/	6.5*	/	/	/
CN(C)c1oc(-c2ccc(OCc3ccccc3)cc2)nc1C#N	7.7	3.9	4.7*	2.2	96.4	-10.6
CCN(CC)S(=O)(=O)c1cc([N+](=O)[O-])ccc1N=Nc1c(O)[nH]c2ccccc12	/	/	-2.5	/	/	/
CCCC(=O)Nc1ccc2c(c1)c1ccccc1n2CC	/	/	1.0	/	/	/
O=C(NCc1ccccn1)c1cc(-c2ccccc2)nc2ccccc12	/	/	-2.2	/	/	/
O=C1CSC(=NC(=O)c2ccccc2)N1	5.3	-0.2	6.2*	-11.6	89.1	-8.8
O=C1NC(=S)SC1=C1CCCC1	45.6	56.2*	-0.7	-4.2	38.6	-2.3
C/C(N)=C(/C#N)C(=O)CSc1nnc(Nc2ccccc2C)s1	51.2*[fluorescence artefact?]	65.5*	-0.1	19.4	42.3	-7.3
COc1ccc(OC)c(NC(=O)CSc2nnc(CNC(=O)COc3ccc(Cl)cc3)o2)c1	-4.8	1.2	5.6*	12.6	110.7	9.7
CC(=O)Nc1ccccc1C=C1c2ccccc2-c2ccccc21	/	/	/	/	/	13.2
CN(CC(=O)NCCc1ccccc1)S(=O)(=O)c1cccc2nsnc12	/	/	-1.3	2.0	/	/
Cc1ccc(Cl)cc1N1CCN(C(=O)Cc2ccc(-n3c(=O)[nH]c4ccsc4c3=O)cc2)CC1	/	/	9.7*	/	/	/
SMILES	ERa coact inh	ERb SRC1 inh	MRP1 act	MRP resist rev	ERa SRC1 pot	Smad3 FoxH1 inh
O=C(O)CCNCC(=O)O	/	/	/	/	/	-1.1
CCC(O)CNc1nc(-n2nc(C)cc2C)nc2sc3c(c12)CCCC3 (centres undefined)	1.2	-1.3	/	5.2	203.5*	-1.8
C(/C=C/c1ccccc1)=Nc1ccc2c(c1)Cc1ccccc1-2	/	/	/	/	/	-2.6
OCCNc1ncnc2nc[nH]c12	/	/	/	/	/	13.3
CCOc1ccccc1Nc1nc2ccccc2n2cnnc12	25.4	42.6	-1.9	-5.7	368.0*[fluorescence artefact?]	-1.2
Cc1cc(Br)c2c(c1)=C(c1sc(N3CCCCCC3)nc1O)C(=O)N=2	74.1*[fluorescence artefact?]	50.0	0.6	-11.6	178.9	8.2
CC/C(=N/Nc1ccccc1Cl)c1cnnc(-c2ccccc2)n1	-1.5	-5.8	1.1	9.3	117.3	0.0
Cc1ccc(CN2CCN(Cc3ccc(C)o3)[C@@H](C)C2)o1	/	/	/	/	/	23.2
COC(=O)C1=C(O)/C(=C\c2ccc(CNS(=O)(=O)c3ccccc3)o2)N=C1C	/	/	-2.4	/	/	/
NC1=NC2(CCCCC2)n2c(nc3ccccc32)N1	52.1*[fluorescence artefact?]	2.8	-1.7	4.3	35.7	0.6
COc1ccc(S(=O)(=O)N2CCCN(CC(=O)Nc3cc(NC(C)=O)ccc3OC)CC2)cc1	-3.2	-5.1	-2.2	10.2	112.9	12.3
O=S(=O)(Nc1ccc(-c2nc3cccnc3s2)cc1)c1ccc(Cl)s1	77.2*[fluorescence artefact?]	10.7	-1.9	-15.4	86.5	-3.2
CNc1ccc(Br)cc(C(=O)/C=C/c2cccc(OC)c2OC)c1=O	42.2	54.9*[fluorescence artefact?]	-5.8	-5.6	73.3	10.9
N#Cc1c(SCC(N)=O)nc2c(c1-c1ccc(OCc3ccccc3)cc1)CCCC2	-12.7	-7.4	/	-3.0	+[fluorescence artefact?]	-124.2
CC[C@@H](Nc1ncnc2nc[nH]c12)C(=O)O	/	/	/	/	/	-0.2
C=CCOC(=O)c1cc(-c2ccc(/C=C3\C(=O)NC(=O)C(C#N)=C3C)o2)ccc1Cl	/	/	-0.2	/	/	/
CC(C)NC(=O)c1onc(CSc2cccc(F)c2)c1C(=O)O	/	/	-1.4	/	/	/
COc1ccc2oc(=O)c(C(=O)N3c4ccccc4CC3C)cc2c1 (centres undefined)	-3.3	-12.8	-1.8	-24.9	103.2	-4.1
COc1cccc(N(C(C)=O)c2nc(C)cc(C)c2C#N)c1	5.3	93.9*[fluorescence artefact?]	-1.4	-2.9	99.2	-5.6
Cn1cnnc1Sc1ccc(C(=O)NCCC23CC4CC(CC(C4)C2)C3)cc1[N+](=O)[O-]	/	/	-1.4	/	/	/
O=S(=O)(NCC(O)COCc1ccco1)c1cccs1 (centres undefined)	52.8*[fluorescence artefact?]	50.4*	-1.9	-7.4	89.9	-2.7
O=C(N/N=C/c1ccccc1[N+](=O)[O-])c1ccc(COc2ccccc2-c2ccccc2)cc1	/	/	7.3*	/	/	/
O=C1Nc2cc3c(cc2Sc2ccccc21)OCCO3	7.5	7.7	-2.4	6.6	233.7*[fluorescence artefact?]	-2.1
Cc1nnc(SCC(=O)Nc2ccc3c(c2)COC3=O)n1-c1ccccc1	/	/	0.8	/	/	/
CC(C)c1ccc(-c2c(C#N)c(N)nc(SCC(=O)N3CCCCCC3)c2C#N)cc1	42.7	49.8	-1.3	0.4	259.7*[fluorescence artefact?]	41.7
SMILES	ERa coact inh	ERb SRC1 inh	MRP1 act	MRP resist rev	ERa SRC1 pot	Smad3 FoxH1 inh
CCCN(CCC)S(=O)(=O)c1ccc(NC(=O)Cc2cccs2)cc1	63.2*	47.7	-2.0	7.0	79.5	4.9
N#Cc1c2n(c(=S)n(-c3ccccn3)c1=O)CCCCC2	13.5	52.0*[fluorescence artefact?]	-1.2	-2.6	79.1	2.5
CCOC(=O)CSc1nc2cc(C(=O)OC)ccc2c(=O)n1CCN1CCOCC1	7.0	3.5	-3.7	-17.2	107.2	2.0
CC(C)=C[C@H]1[C@H](COC(=O)c2cc3c(cc2Cl)OCO3)C1(C)C	/	/	/	/	/	5.1
O=C(c1ccco1)N1CCN(c2c(-c3ccccc3)c3cc(Cl)ccc3[nH]c2=O)CC1	24.8	16.1	-1.6	-7.3	223.4*[fluorescence artefact?]	8.4
NS(=O)(=O)c1ccc(N=Nc2c(O)c(C(=O)O)cc3ccccc23)cc1	/	/	/	/	/	22.3
CC1CCC(C(=O)O)([C@H](Br)C(=O)O)CC1 (some centres undefined)	/	/	/	/	/	-0.5
